Our source for the Inhibition values is ChEMBL document CHEMBL1157539, “Thousands of chemical starting points for antimalarial lead identification” (Nature, 2010).

What is called Inhibition is the relative decrease from the control value, in per cent. A higher Inhibition goes with a strong effect.

Each structure is given as a SMILES string.

The test system of the test is HepG2. Description: GSK_TCMDC: Percent inhibition of human HepG2 cell line. Test compounds present at 10uM. The class given is functional.
`CN(C)c1cccc2c1nc(-c1ccco1)n2CC1CCCN1.O=C(O)C(F)(F)F` (stereo not given): the Inhibition was 0%.
The result for `C=CCN1C(=O)C(=Cc2cc(Br)ccc2O)SC1=Nc1ccccc1` reads 0%.
The result for `Cl.O=c1cc(NCCCNCc2sc(Br)nc2Br)[nH]c2ccccc12` reads 1%; that for `CN1CCN(CC(=O)Nc2ccc(-c3ccc(-c4nc5ccccc5[nH]4)cc3)cc2)CC1`, 18%.
The same measure for `CCCCCCCN1CCC(CCNc2ccnc3ccc(OC)cc23)CC1`: 5%; for `O=S(=O)(Nc1ccc(CCN2CCC(N3CCCCC3)CC2)cc1)c1ccccc1C(F)(F)F`: 9%.
Compound `COc1ccc(Nc2nc(N/N=C/c3ccc(O)cc3)nc(Nc3ccc([N+](=O)[O-])cc3)n2)cc1` returned an Inhibition of 0%.
The same measure for `Br.c1cc(C2=NC3CCCCC3N2)ccc1OCCCOc1ccc(C2=NC3CCCCC3N2)cc1` (stereo not given): 0%; for `COc1ccc(N(C)Cc2cnc3nc(N)nc(N)c3n2)cc1`: 15%; for `COc1ccc(CCNCC(O)c2cccc(Br)c2)c(Cl)c1OC.Cl` (stereo not given): 18%.
The result for `CCc1nc(N)nc(N)c1-c1ccc(C(C)C)cc1` reads 3%; that for `O=C(Nc1ccc(OC2CCN(Cc3ccsc3)C2)c(Cl)c1)c1cccs1.O=C(O)C(F)(F)F` (stereo not given), 0%.
The compound `COc1ccccc1C1CCN(CCCCNC(=O)c2ccc(/C=C/c3cc(Cl)cc(Cl)c3)cc2)CC1` yielded an Inhibition of 36%.
For the compound `CCNc1cc(C(=O)N[C@@H](Cc2ccccc2)[C@H](O)CNC2(CC)CCCCC2)cc(N2CCCCS2(=O)=O)c1.Cl`, the Inhibition is 3%.
`CCc1c[nH]c2c(N3CCCCC3=O)cc(C(=O)N[C@@H](Cc3ccccc3)[C@H](O)CNCc3cccc(OC)c3)cc12.O=CO` yielded an Inhibition of 8%.
The result for `Cl.Nc1c2c(nc3ccc(C(=O)Nc4cc(I)c(O)c(I)c4)cc13)CCCC2` reads 14%.
On to `CN1CCCC(CN2CCN(Cc3cccc(-c4cccc(-c5nc6ccccc6[nH]5)c4)c3)CC2)C1.O=C(O)C(F)(F)F` (stereo not given), for which the Inhibition stood at 45%.
The result for `O=C(N1CCN(c2ccc(C(F)(F)F)cc2[N+](=O)[O-])CC1)C(Cl)(Cl)Cl` reads 29%; that for `COc1ccc2[nH]ccc(=NN=Cc3cccc(F)c3)c2c1`, 13%; that for `COc1ccc2nccc([C@@H](O)CN3CCC(NCc4cc5cc(Cl)ccc5[nH]4)CC3)c2c1.O=C(O)C(=O)O`, 27%.
The result for `Cc1cc(NCCC(=O)Nc2ccccc2)nc(NCC2CCCCC2)n1.O=C(O)C(F)(F)F` reads 14%.
Consider `CC(C)(C)OC(=O)NCC(=O)N(Cc1ccccc1)Cc1ccccc1`, for which the Inhibition was found to be 0%.
The same measure for `Cn1cncc1-c1ccc2c(-c3ccsc3)cnc(N)c2c1`: 41%; for `COc1cc(Nc2nccc(N3CCC(NC(=O)Nc4ccc5c(c4)OCO5)C3)n2)cc(OC)c1OC` (stereo not given): 9%.
The same measure for `COc1ccc2nccc(N3CCC(SCCNS(=O)(=O)c4ccc5c(c4)OCCO5)C3)c2n1.Cl` (stereo not given): 36%; for `CN1CCCC1CCOc1ccc2c(c1)N(C(=O)Nc1cc(Br)cc(C(F)(F)F)c1)CC2.O=C(O)C(F)(F)F` (stereo not given): 13%.
The same measure for `COc1ccc2nccc([C@@H](O)CN3CCC(NCCOc4cccc(C(F)(F)F)c4)CC3)c2c1.O=C(O)C(=O)O`: 16%; for `Cl.Fc1cc(CN2CCCC2)ccc1OCCCN1CCN(c2cccc(Cl)c2Cl)CC1`: 67%.
As to `CCC(C)c1ccc(-n2c(Nc3ccccc3)nc3cc(S(N)(=O)=O)ccc32)cc1` (stereo not given), the Inhibition is 0%.
The result for `CCC(C)(C)c1ccc2nc(N)nc(N)c2c1C` reads 62%; that for `CC(N)(Cc1ccc(O)cc1)c1nnn[nH]1` (stereo not given), 7%; that for `O=CO.c1ccc(CCNc2ccnc(Nc3ccc4cn[nH]c4c3)n2)cc1`, 54%.
In turn, `CCNCc1cccc(-c2ccc3ccnc(N)c3c2)c1` displayed an Inhibition of 17%.
The same measure for `O=C(O)C(F)(F)F.c1cc(CN2CCN(c3ccncc3)CC2)cc(-c2cccc(-c3nc4ccccc4[nH]3)c2)c1`: 35%; for `Cc1sc(NC(=O)c2ccc([N+](=O)[O-])cc2Cl)c(C(N)=O)c1C`: 2%; for `O=C(Nc1ccc(C(F)(F)F)cc1)c1cc(Br)cnc1NCCCn1ccnc1`: 32%.
As to `CN(CCCCCN1CCC(NC(=O)Nc2ccc(C(F)(F)F)cc2)C1)C(=O)/C=C/c1ccc(Cl)c(Cl)c1` (stereo not given), the Inhibition came to 28%.
The result for `CSc1nc2nc(C)c(Cc3cccc(C(F)(F)F)c3)c(C)n2n1` reads 4%; that for `Cc1cc2nc(-c3ccc(C(=O)NCc4ccc(Cl)c(Cl)c4)cc3)[nH]c2cc1C`, 6%.
The same measure for `O=C(Nc1ccc(Cl)cc1)Nc1nc2cc([N+](=O)[O-])ccc2[nH]1`: 0%.
